Our source for the growth inhibition values is PubChem BioAssay (NCI).

A short description of assay [1]: NCI Yeast Anticancer Drug Screen. Data for the rad50 strain (AID 155).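 Further: 0% = growth of vehicle-only cultures of the same strain.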 The note with it: S. cerevisiae rad50 strain growth inhibition, hits give high values. Summed up: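 Cells are treated with compound, grown, and their growth is then scored against vehicle-only cultures of the same repair-deficient yeast strain.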
A short description of assay [2]: NCI Yeast Anticancer Drug Screen. Data for the mec2-1 strain (AID 157). The following applies: S. cerevisiae mec2-1 strain, hits give high values. In outline:
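Using mec2-1 yeast: add compound, measure growth, express inhibition versus vehicle-treated cultures.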

Assay [3] in a line: NCI Yeast Anticancer Drug Screen. Data for the sgs1 mgt1 strain (AID 161).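 Further: 0% = growth of cultures given vehicle only.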 The note with it: S. cerevisiae sgs1 mgt1 strain, hits give high values. In outline: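 Growth of a repair-deficient yeast mutant was monitored after compound treatment and expressed as inhibition relative to vehicle-treated cultures.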
A short description of assay [4]: NCI Yeast Anticancer Drug Screen. Data for the cln2 rad14 strain (AID 165).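 Further: 0% = growth equal to vehicle treated cultures.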 The note with it: S. cerevisiae cln2 rad14 strain, hits give high values. Summed up: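 Yeast strain cln2 rad14, bearing defects in cell cycle control and DNA repair, serves as the test system; values reflect growth inhibition compared with vehicle.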
A short description of assay [5]: NCI Yeast Anticancer Drug Screen. Data for the bub3 strain (AID 167). The following applies: S. cerevisiae bub3 mutant strain, hits give high values. In outline:
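Part of a panel of yeast mutants defective in DNA damage repair or cell cycle regulation. Each strain is grown with compound, and inhibition is calculated relative to solvent-treated cultures.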

The nature of assay [6]: NCI Yeast Anticancer Drug Screen. Data for the mlh1 rad18 strain (AID 175). The following applies: S. cerevisiae mlh1 rad18 strain growth inhibition, hits give high values. In outline: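 Steps: expose repair-defective yeast to compound; measure growth; express inhibition against vehicle-treated controls.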
Setting [7] is: at 5.0 µM (retest, dose inferred, filed as 0.5).
The mark [8] stands for this setting: at 50.0 µM (retest, dose inferred, filed as 5.0).

SMILES strings stand for the structures. The panel holds about 79,000 compounds, 15% with a hit somewhere; the sample as a whole holds those more often. A number with no mark means an inactive call. The source made the active and inactive calls. No stated cut-off is given here; in the data, active means growth inhibition above about 70%; inactive means the rest.

Consider `CCCC/C=C1\CCC(CN2CCCCC2)C1=O` (configuration not stated), for which the growth inhibition in assay [1] (setting [7]) was 44%; in assay [1] (setting [8]) it was 70% (active); in assay [1] (at 50.0 µM) it was 89.2% (active); in assay [2] (setting [7]), 40%; in assay [2] (setting [8]) it was 60%; in assay [2] (at 50.0 µM), 69.8%. Further, the growth inhibition is 75% (active) in assay [3] (setting [7]); 96% (active) in assay [3] (setting [8]); 85.3% (active) in assay [3] (at 50.0 µM); 59% in assay [4] (setting [7]); 75% (active) in assay [4] (setting [8]); 77.2% (active) in assay [4] (at 50.0 µM). Also, the growth inhibition in assay [5] (setting [7]) is 84% (active); in assay [5] (setting [8]), 98% (active); in assay [5] (at 50.0 µM) it was 67.2%; in assay [6] (setting [7]), 56%; in assay [6] (setting [8]), 83% (active); in assay [6] (at 50.0 µM), 88% (active).

With `CCN(CC)c1c(C(=O)/C=C/c2ccc(Cl)cc2)c(-c2ccccc2)nn(C)c1=O`, the growth inhibition in assay [1] (setting [7]) is 18%; in assay [1] (setting [8]), 85% (active); in assay [1] (at 50.0 µM) it was 82.5% (active); in assay [2] (setting [7]) it was 15%; in assay [2] (setting [8]), 91% (active); in assay [2] (at 50.0 µM), 85.9% (active). The growth inhibition in assay [3] (setting [7]) was 14%; in assay [3] (setting [8]), 73% (active); in assay [3] (at 50.0 µM), 81% (active); in assay [4] (setting [7]), 7%; in assay [4] (setting [8]), 82% (active); in assay [4] (at 50.0 µM), 83.7% (active). Further, the growth inhibition was 8% in assay [5] (setting [7]); 92% (active) in assay [5] (setting [8]); 84% (active) in assay [5] (at 50.0 µM); 24% in assay [6] (setting [7]); 92% (active) in assay [6] (setting [8]); 81.8% (active) in assay [6] (at 50.0 µM).

Turning to `C=CCOC(=O)C#CCCCC`, the growth inhibition in assay [1] (setting [7]) was -3%; in assay [1] (setting [8]), 1%; in assay [1] (at 50.0 µM) it was -5.25%; in assay [2] (setting [7]) it was 3%; in assay [2] (setting [8]), 2%; in assay [2] (at 50.0 µM), 19.6%. The growth inhibition was -2% in assay [3] (setting [7]); 2% in assay [3] (setting [8]); 15.7% in assay [3] (at 50.0 µM); -5% in assay [4] (setting [7]); 5% in assay [4] (setting [8]); 87.8% (active) in assay [4] (at 50.0 µM). In addition, the growth inhibition is -1% in assay [5] (setting [7]); 11% in assay [5] (setting [8]); -12.8% in assay [5] (at 50.0 µM); -1% in assay [6] (setting [7]); 6% in assay [6] (setting [8]); -12.3% in assay [6] (at 50.0 µM).

Turning to `O=C(O)C1C(C(=O)Nc2ccc3c(c2)Cc2ccccc2-3)C2(Cl)C(Cl)=C(Cl)C1(Cl)C2(Cl)Cl` (configuration not stated), the growth inhibition in assay [1] (setting [7]) was 31%; in assay [1] (setting [8]), 99% (active); in assay [1] (at 50.0 µM), 98.4% (active); in assay [2] (setting [7]), 27%; in assay [2] (setting [8]), 99% (active); in assay [2] (at 50.0 µM), 98.7% (active). The growth inhibition in assay [3] (setting [7]) is 47%; in assay [3] (setting [8]), 99% (active); in assay [3] (at 50.0 µM), 98.5% (active); in assay [4] (setting [7]) it was 31%; in assay [4] (setting [8]), 99% (active); in assay [4] (at 50.0 µM), 98.3% (active). Moreover, the growth inhibition is 14% in assay [5] (setting [7]); 99% (active) in assay [5] (setting [8]); 98.3% (active) in assay [5] (at 50.0 µM); 46% in assay [6] (setting [7]); 99% (active) in assay [6] (setting [8]); 98.3% (active) in assay [6] (at 50.0 µM).

Take `CN=c1ss/c(=N\C(=S)N(C)C)n1-c1ccccc1`: the growth inhibition in assay [1] (setting [7]) was -10%; in assay [1] (setting [8]) it was -10%; in assay [1] (at 50.0 µM), -17.1%; in assay [2] (setting [7]), -11%; in assay [2] (setting [8]) it was 7%; in assay [2] (at 50.0 µM) it was -7.45%. Moreover, the growth inhibition is 13% in assay [3] (setting [7]); -20% in assay [3] (setting [8]); -18.6% in assay [3] (at 50.0 µM); 8% in assay [4] (setting [7]); 13% in assay [4] (setting [8]); 4.45% in assay [4] (at 50.0 µM). Also, the growth inhibition was 4% in assay [5] (setting [7]); 7% in assay [5] (setting [8]); 42.5% in assay [5] (at 50.0 µM); -20% in assay [6] (setting [7]); 3% in assay [6] (setting [8]); -22.5% in assay [6] (at 50.0 µM).

`CN(C)CC(=O)OCC[N+](C)(C)C`: the growth inhibition in assay [1] (setting [7]) is -3%; in assay [1] (setting [8]), -2%; in assay [1] (at 50.0 µM), -22.1%; in assay [2] (setting [7]) it was -6%; in assay [2] (setting [8]), -5%; in assay [2] (at 50.0 µM), -15.1%. The growth inhibition in assay [3] (setting [7]) was -3%; in assay [3] (setting [8]) it was -3%; in assay [3] (at 50.0 µM) it was -12.7%; in assay [4] (setting [7]), -15%; in assay [4] (setting [8]) it was -10%; in assay [4] (at 50.0 µM), 56.4%. Moreover, the growth inhibition in assay [5] (setting [7]) was 6%; in assay [5] (setting [8]) it was 30%; in assay [5] (at 50.0 µM) it was 15.4%; in assay [6] (setting [7]), -4%; in assay [6] (setting [8]), 1%; in assay [6] (at 50.0 µM), -15.9%.

Regarding `[Cl][Sn]1([Cl])[CH2]CC[CH2][Sn]([Cl])([Cl])[CH2]CC[CH2][Sn]([Cl])([Cl])[CH2]CC[CH2][Sn]([Cl])([Cl])[CH2]CC[CH2]1`, the growth inhibition was -20% in assay [1] (setting [7]); 57% in assay [1] (setting [8]); 54.3% in assay [1] (at 50.0 µM); -19% in assay [2] (setting [7]); 63% in assay [2] (setting [8]); 83.3% (active) in assay [2] (at 50.0 µM). Moreover, the growth inhibition is -3% in assay [3] (setting [7]); 66% in assay [3] (setting [8]); 87.5% (active) in assay [3] (at 50.0 µM); -6% in assay [4] (setting [7]); 47% in assay [4] (setting [8]); 69.6% in assay [4] (at 50.0 µM). Also, the growth inhibition in assay [5] (setting [7]) is -9%; in assay [5] (setting [8]) it was 66%; in assay [5] (at 50.0 µM), 70.9% (active); in assay [6] (setting [7]), -2%; in assay [6] (setting [8]), 83% (active); in assay [6] (at 50.0 µM), 94% (active).

Take `CCCCCCCCCc1cc(O)c(O)cc1CCCCCCCCC`: the growth inhibition in assay [1] (setting [7]) is -8%; in assay [1] (setting [8]), 80% (active); in assay [1] (at 50.0 µM), 22.4%; in assay [2] (setting [7]), -13%; in assay [2] (setting [8]), 68%; in assay [2] (at 50.0 µM), 25.2%. In addition, the growth inhibition is -7% in assay [3] (setting [7]); 42% in assay [3] (setting [8]); 42.9% in assay [3] (at 50.0 µM); -23% in assay [4] (setting [7]); 86% (active) in assay [4] (setting [8]); 54.1% in assay [4] (at 50.0 µM). Besides, the growth inhibition in assay [5] (setting [7]) is -12%; in assay [5] (setting [8]), 79% (active); in assay [5] (at 50.0 µM), 22.4%; in assay [6] (setting [7]) it was -2%; in assay [6] (setting [8]), 66%; in assay [6] (at 50.0 µM), 1.65%.

In the case of `C1CCC(CC[N+]23CC[N+](CCC4CCCC4)(CC2)C3)C1`, the growth inhibition was 1% in assay [1] (setting [7]); 33% in assay [1] (setting [8]); 62.3% in assay [1] (at 50.0 µM); -8% in assay [2] (setting [7]); 34% in assay [2] (setting [8]); -14.4% in assay [2] (at 50.0 µM). For the same compound, the growth inhibition is 12% in assay [3] (setting [7]); 72% (active) in assay [3] (setting [8]); 45.3% in assay [3] (at 50.0 µM); 2% in assay [4] (setting [7]); 15% in assay [4] (setting [8]); -8.6% in assay [4] (at 50.0 µM). Further, the growth inhibition was 2% in assay [5] (setting [7]); 25% in assay [5] (setting [8]); 11.6% in assay [5] (at 50.0 µM); 24% in assay [6] (setting [7]); 59% in assay [6] (setting [8]); 40% in assay [6] (at 50.0 µM).
